Source: PubChem BioAssay (NCI)
The panel holds about 83,000 compounds, 20% with a hit somewhere; the sample as a whole holds those more often.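 Step 1: grow cells in 96-well plates. Step 2: add test compound at a single concentration. Step 3: incubate 48 h. Step 4: record percent growth.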 Values without a mark were called inactive. Active and inactive are the calls of the source. Rule for the calls: active = growth percent below 10; inactive = the rest.

Legend:
Assay in all cases: NCI-60 one-dose screen, 48 h (100 = growth as untreated, 0 = no growth, -100 = all killed)
Conditions in all cases: 10 µM unless noted
SR leukemia = system: SR leukemia
RPMI-8226 leukemia = system: RPMI-8226 leukemia
OVCAR-8 ovarian = system: OVCAR-8 ovarian
OVCAR-5 ovarian = system: OVCAR-5 ovarian
OVCAR-4 ovarian = system: OVCAR-4 ovarian
SK-OV-3 ovarian = system: SK-OV-3 ovarian
IGROV1 ovarian = system: IGROV1 ovarian
OVCAR-3 ovarian = system: OVCAR-3 ovarian
HS 578T breast = system: HS 578T breast
NCI/ADR-RES ovarian = system: NCI/ADR-RES ovarian
T-47D breast = system: T-47D breast
BT-549 breast = system: BT-549 breast
SW-620 colon = system: SW-620 colon
MCF7 breast = system: MCF7 breast
HCT-116 colon = system: HCT-116 colon
HCC-2998 colon = system: HCC-2998 colon
KM12 colon = system: KM12 colon
MDA-MB-435 melanoma = system: MDA-MB-435 melanoma

Row | SMILES | growth (SR leukemia) | growth (RPMI-8226 leukemia) | growth (OVCAR-8 ovarian) | growth (OVCAR-5 ovarian) | growth (OVCAR-4 ovarian) | growth (SK-OV-3 ovarian) | growth (IGROV1 ovarian) | growth (OVCAR-3 ovarian) | growth (HS 578T breast) | growth (NCI/ADR-RES ovarian) | growth (T-47D breast) | growth (BT-549 breast) | growth (SW-620 colon) | growth (MCF7 breast) | growth (HCT-116 colon) | growth (HCC-2998 colon) | growth (KM12 colon) | growth (MDA-MB-435 melanoma)
1 | COc1cc(C(=O)/C=C/c2c(C)n([O-])c3ccc(Cl)cc3[n+]2=O)cc(OC)c1OC | -5.8% (active) | -35.2% (active) | 23% | 86.6% | 70.7% | 87.3% | -30.3% (active) | 23.2% | 86.3% | 39% | 29.8% | 64.7% | 24.2% | 30.4% | 15.4% | 100% | 73.1% | –
2 | COc1cccc(CNCCN2C(=O)c3ccc4c5c(ccc(c35)C2=O)C(=O)N(CCNCc2cccc(OC)c2)C4=O)c1 | -27.8% (active) | -14.8% (active) | 68.3% | 120% | 75.9% | 114% | 75.9% | 24.6% | 121% | 88.8% | 97.4% | 96.1% | -33% (active) | 9.83% (active) | – | 97.8% | 82.4% | –
3 | C/C(=C(/c1ccccc1)c1ccc(OCC(O)CN2CCOCC2)cc1)c1ccccc1 (stereo not given) | 47.2% | 75% | 88.5% | 87.2% | 89.3% | 91.3% | 96.2% | 90.4% | 90.8% | 93.2% | 60.3% | 93.3% | 88.6% | 84.2% | 46.3% | 102% | 63.6% | –
4 | Fc1ccc(C2CC(c3cccc(Nc4ccncc4)c3)=NN2c2ccc(Cl)cc2)cc1 (stereo not given) | 4.4% (active) | 28% | 22.6% | 88.8% | 60.7% | 80.9% | 44.3% | 67.8% | 79.9% | 66.8% | 80.9% | 105% | -74% (active) | 6.6% (active) | – | 16.7% | 19.5% | -6.55% (active)
5 | COc1ccc(Nn2c(SCC(=O)Nc3nc(-c4ccc(Cl)cc4)cs3)nc(C)c2C)cc1 | 40.3% | 35.7% | 43.9% | 111% | 37% | 77.8% | 70.9% | 60.7% | 86.1% | 23.1% | 32.9% | 53.3% | 75.2% | 20.8% | – | 54.2% | 43.1% | 50.4%
6 | COc1cccc(NC(=O)c2cccc(-c3cc(=O)c4c(OC)c(OC)c(OC)cc4o3)c2)c1 | 41.9% | 17% | 47% | 90.1% | 62.6% | 109% | 53.3% | 66.6% | 46.2% | 64.8% | 44.4% | 54.2% | 89.6% | 87.7% | 60.7% | 87.8% | 53.7% | –
7 | O=C(Nc1ccc2ncnc(Nc3ccc(Oc4cccc(F)c4)c(Cl)c3)c2c1)c1ccc(CNCCO)cc1 | 5.98% (active) | 6.61% (active) | 31.5% | 78.1% | 7.6% (active) | 29.5% | 9.12% (active) | 45.7% | 51.3% | 76.9% | 42.6% | – | -74% (active) | -67.2% (active) | -46.5% (active) | -8.44% (active) | 12.9% | -86.3% (active)
8 | COc1cc(C2CC(c3cccc(Nc4ccncc4)c3)=NN2c2cc(Cl)cc(Cl)c2)cc(OC)c1OC (stereo not given) | 0.528% (active) | -13.7% (active) | -8.55% (active) | 65.1% | 6.43% (active) | 76.2% | -2.86% (active) | 3.71% (active) | 0.285% (active) | 51.4% | 26.7% | 104% | -62.6% (active) | -50.7% (active) | 87.3% | -60.4% (active) | -75.7% (active) | –
9 | COc1cccc(CCC(=O)c2cc3c(N)c(C(=O)Nc4ccccc4)sc3nc2C)c1 | 16.2% | 43.8% | 60.2% | 48.6% | 53.9% | 56.8% | 34% | 18% | 21.5% | 12.2% | 38.2% | – | 22.2% | 10.5% | 14.4% | 45.1% | 23% | -44.5% (active)
10 | c1ccc(N2N=C(c3cccc(Nc4ccncc4)c3)CC2c2ccc3c(c2)OCO3)cc1 (stereo not given) | 4.46% (active) | 2.64% (active) | 21.7% | 43.7% | 33.6% | 22.1% | 16% | 7.28% (active) | 23.8% | -1.79% (active) | 48.5% | 80% | -53.6% (active) | 2.01% (active) | – | 0.363% (active) | 8.25% (active) | –
11 | c1ccc(-c2nn(-c3ccccc3)[n+](-c3cccc4ccccc34)n2)cc1 | 4.45% (active) | 0.0671% (active) | -43.5% (active) | 48.1% | 41.4% | 66.3% | 10.6% | 8.96% (active) | 8.44% (active) | 90.1% | 25% | 13.4% | – | 11.7% | 7.65% (active) | 20.8% | 10.1% | -50.3% (active)
